High-throughput results deposited in PubChem by National Center for Advancing Translational Sciences (NCATS).
Compounds with a hit are over-represented: about 9.3% of the library has one in this group of screens.
SMN2 splice enh – qHTS Assay for Enhancers of SMN2 Splice Variant Expression | HEK293 SMN2-luciferase splicing reporter, luminescence, 30-36 h | Potency, µM (highest dose often 46.1 µM), hits mostly activators | actives 2.8% (n = 210,000) | AID 1458, 2008; also: nearly all actives have a fitted effect of over 55% in size
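HEK293 cells carry an SMN2 minigene-luciferase reporter in which exon 7 inclusion puts luciferase in frame. Cells were seeded at 2000 cells/well, attached for 10-12 hours, then exposed to compounds for 30-36 hours at 37C before ONE-Glo luminescence.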
ELG1 genotox – qHTS screen for small molecules that induce genotoxicity in human embryonic kidney (HEK293T) cells expressing luciferase-tagged ELG1 | HEK293T ELG1-luciferase reporter, luminescence, 16 h | Potency, µM (highest dose often 46 µM), most hits filed as activators | actives 1.3% (n = 330,000); also: nearly all actives have a fitted effect of over 60% in size
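HEK293T cells expressing luciferase-tagged ELG1 were exposed to compound or DMSO vehicle for 16 hr at 37 °C and 5% CO2. Luciferase activity was then measured with ONE-Glo after 30 min at room temperature.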
ELG1 DNA repair – qHTS screen for small molecules that inhibit ELG1-dependent DNA repair in human embryonic kidney (HEK293T) cells expressing luciferase-tagged ELG1; HEK293T ELG1-luciferase reporter, luminescence, 16 h; DNA damage induced by 5-fluorouridine; Potency, µM (highest dose often 46.1 µM), hits mostly inhibitors; actives 2.3% (n = 330,000); also: nearly all actives have a fitted effect of over 55% in size
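Reporter activity after DNA damage by 5-fluorouridine is monitored. Compound-treated cells incubate 16 hr at 37 °C, then ONE-Glo is added for 30 min before luminescence reading.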
NPC1 prom act – qHTS Assay for NPC1 Promoter Activators | Huh7 NPC1 promoter luciferase reporter, 24 h | Potency, µM (top dose mostly 9.22 µM), actives largely listed as activators | actives 2.4% (n = 320,000); also: nearly all actives have a fitted effect of over 60% in size
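Huh7 cells stably carrying NPC1 promoter–luciferase, plated in Opti-MEM with 10% FBS for 2 h, were exposed to compound in DMSO for 24 h at 37 °C; luciferase reagent was added for 10 min and luminescence read.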
FLuc counter – qHTS profiling assay for firefly luciferase inhibitor/activator using purifed enzyme and Km concentrations of substrates (counterscreen for miR-21 project) | Luciferin 4-monooxygenase (Photinus pyralis), P08659 | purified FLuc, Km substrates, luminescence inhibition | Potency, µM (top dose mostly 57.5 µM), actives largely listed as inhibitors | actives 6.9% (n = 360,000); also: nearly all actives have a fitted effect of over 55% in size
Target sequence (P08659 whole entry, looked up): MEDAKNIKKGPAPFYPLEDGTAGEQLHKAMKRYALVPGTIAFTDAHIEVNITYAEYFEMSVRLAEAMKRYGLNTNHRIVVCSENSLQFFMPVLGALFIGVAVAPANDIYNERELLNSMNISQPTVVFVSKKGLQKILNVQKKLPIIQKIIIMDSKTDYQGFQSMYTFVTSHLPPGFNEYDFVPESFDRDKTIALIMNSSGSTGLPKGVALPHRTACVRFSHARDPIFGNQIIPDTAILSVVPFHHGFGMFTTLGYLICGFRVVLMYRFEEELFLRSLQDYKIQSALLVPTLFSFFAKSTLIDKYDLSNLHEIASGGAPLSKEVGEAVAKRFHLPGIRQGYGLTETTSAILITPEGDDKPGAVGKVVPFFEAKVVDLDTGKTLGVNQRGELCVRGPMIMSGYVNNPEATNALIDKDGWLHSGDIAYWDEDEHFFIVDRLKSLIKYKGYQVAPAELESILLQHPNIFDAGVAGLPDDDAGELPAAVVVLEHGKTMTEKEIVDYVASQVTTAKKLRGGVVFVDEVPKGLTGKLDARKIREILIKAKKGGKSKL
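Purified P. pyralis luciferase (10nM final) with 10uM D-luciferin and 10uM ATP (Km levels) in 50mM Tris acetate pH 7.5, 10mM Mg acetate, 0.01% Tween-20, 0.05% BSA; qHTS 6-point titration, ~60 µM downward; luminescence read.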
Rab9 promoter act – qHTS Assay for Rab9 Promoter Activators. Potency, µM (top dose mostly 9.22 µM), hits mostly activators. Huh7 Rab9 promoter-luciferase reporter, luminescence, 24 h. AID 485297, 2010. actives 2.8% (n = 320,000); also: nearly all actives have a fitted effect of over 60% in size
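Quantitative HTS format; Huh7 Rab9-luciferase reporter cells (1500/well) receive compound 2 h post-plating, incubate 24 h at 37 °C, then get luciferase reagent for 10 min before luminescence reading.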
A number is an active result; i = inactive; ? = inconclusive; nt = not tested or not shown; [ ] = remark or other dose. Calls follow the shape of the dose curve; as a rule, active = well fitted curve in the direction sought with a large enough effect; inconclusive = small, poorly fitted or top-dose-only effect, or another doubt; inactive = no such curve, though single readings can be large; an effect the other way counts as inactive or inconclusive.

SMILES	SMN2 splice enh	ELG1 genotox	ELG1 DNA repair	NPC1 prom act	FLuc counter	Rab9 promoter act
COc1cc(OC)cc(C(=O)N=c2sc3ccccc3n2C)c1	10µM	?	?	?	?	2.5µM
O=C(Nc1ccc2nc(-c3ccc(Br)o3)[nH]c2c1)c1ccco1	i	i	i	?	5.4µM	?
CCN(C(=O)CC(C)C)c1nnc(Cn2nnc3ccccc32)s1	i	i	8.2µM	i	i	i
Cc1c(C(=O)Nc2cccc(Cl)c2)oc2ccc(S(=O)(=O)N3CCC4(CC3)OCCO4)cc12	i	i	9.2µM	i	i	i
O=C(c1cc(COc2ccc(F)cc2Cl)on1)N1CCCCCC1	nt	?	?	1.8µM	6.7µM	2µM
CCCC(NC(=O)CCc1c(C)c2cc3c4c(oc3c(C)c2oc1=O)CCCC4)C(=O)O (configuration not stated)	nt	i	i	i	?	i
O=C(/C=C/c1ccccc1)N1CCN(c2ccccn2)CC1	i	i	?	i	?	i
COC(=O)c1c(C)[nH]c(C=Nc2ccc(OC)cc2)c1C	nt	i	i	i	7.6µM	i
COc1ccccc1OCC(=O)Nc1ccccn1	nt	2.1µM	?	?	3.4µM	3.2µM
CC(=O)c1ccc(NC(=O)c2cc3ccccc3o2)cc1	nt	2.6µM	?	1µM	?	0.63µM
Cc1ccc2c(c1)nnn2C1CCN(S(=O)(=O)c2cccc(S(=O)(=O)N(C)C)c2)CC1	i	i	21µM	i	i	i
CCn1ccc2cc(S(=O)(=O)N3CCCN(C(=O)Nc4cccc(SC)c4)CC3)ccc21	nt	nt	nt	nt	i	nt
N/C(=N\OC(=O)/C=C/c1ccccc1Cl)c1ccncc1	1.41µM	i	?	1.26µM	0.849µM	0.708µM
COc1ccc(OC)c(N2CC(O)=C(c3nc4ccccc4s3)C2=N)c1	i	i	i	i	?	i
O=C(Nc1ccccc1)c1nc2ccccc2s1	3.2µM	2.9µM	?	2.8µM	1.1µM	2.5µM
CCOc1cc(/C=C2\C(=N)N3N=CSC3=NC2=O)ccc1OS(=O)(=O)c1ccccc1	nt	i	i	i	i	i
COc1ccc2[nH]c(=O)cc(C(=O)O)c2c1	i	i	i	i	i	i
O=C(COc1ccccc1)n1nc(-c2ccc(Cl)cc2)nc1NCc1ccco1	15.8µM	20.6µM	?	i	?	?
Cc1ccc2c(CC(=O)Nc3cccc(C(F)(F)F)c3)coc2c1	i	nt	nt	nt	i	nt
CC(=O)Nc1ccc(/C=C/c2nc(-c3ccccc3O)n[nH]2)cc1	nt	?	?	?	?	3.55µM
Cc1c2cnn(CC(=O)NCc3ccc(F)cc3)c(=O)c2c(C)n1Cc1cccc(Cl)c1	i	nt	nt	nt	i	nt
O=C1CCC/C(=N/NC(=O)c2sc3ccccc3c2Cl)C1	nt	i	?	?	15µM	?
Cc1cccc(C(=O)c2c(N)sc3c2CCCC3)c1	nt	i	i	i	i	i
O=C(COc1ccccc1Cl)c1ccc[nH]1	?	?	?	i	?	?
CCN(CC)c1ccc(C2Nc3cccc4cccc(c34)N2)cc1	nt	i	?	i	11µM	i
SMILES	SMN2 splice enh	ELG1 genotox	ELG1 DNA repair	NPC1 prom act	FLuc counter	Rab9 promoter act
Cc1cccc(C(=O)N(Cc2ccccc2F)C2CCS(=O)(=O)C2)c1 (configuration not stated)	i	nt	nt	nt	i	nt
O=C(Nc1ccc(Cl)cc1)Nc1ccccc1C(=O)O	13µM	?	?	0.35µM	0.48µM	0.45µM
O=C(CN1C(=O)NC2(CCCc3ccccc32)C1=O)c1ccccc1F (configuration not stated)	nt	i	i	nt	nt	nt
O=C(c1cc2ccccc2cc1O)N1CCN(c2ccc([N+](=O)[O-])cc2)CC1	nt	i	i	i	i	i
CNc1c(NC(=O)COc2ccc(Cl)cc2)c(=O)oc2ccccc12	nt	i[9.26 µM]	i	i	i	i
CC(=O)c1c(C)[nH]c(C(=O)Nc2ccc(Cl)cc2)c1C	nt	i	?	3.16µM	9.53µM	1.78µM
O=c1c2cc(Br)ccc2nc(-c2ccc(Cl)cc2)n1O	nt	i	?	i	i	i[1.84 µM]
Cc1noc(C)c1C(=O)N1CCC[C@@]2(CCN(c3ccccn3)C2)C1	i	nt	nt	nt	nt	nt
COc1ccc(NC(=O)c2ccccc2NC(=O)COc2ccccc2)cc1	i	i	i	i	i	i
O=C(COc1cccc2ccccc12)N1CCN(c2ccccc2)CC1	i	i	8.2µM	i	i	i
CN1CCC[C@H]1CCNC(=O)c1c(-c2ccsc2)sc2ccccc12	nt	i	i	nt	nt	nt
CC(=O)C1=NN(c2ccccc2)C(c2ccc3c(c2)OCO3)N1c1ccccc1 (configuration not stated)	i	i	?	i	i	i
NS(=O)(=O)c1ccc2nc(NC(=O)Nc3ccccc3F)sc2c1	nt	3.3µM	?	0.5µM	1.3µM	0.4µM
N=C1SCC(=O)N1c1nc(-c2ccccc2)cs1	11µM	?	?	2.2µM	5.4µM	2µM
Cc1nc(NC(=S)Nc2ccccc2)sc1C	15.8µM	i	?	?	2.69µM	?
CCCCc1ccc(NC(=O)CC(C)C)cc1	?	?	?	?	19µM	?
Cc1cc(SCC(=O)N2CCC(c3noc4ccc(F)cc34)CC2)nc2ccccc12	i	i	21µM	i	i	i
Cc1cc(C)n(-c2nc(NCC(C)O)c3c4c(sc3n2)COC(C)(C)C4)n1 (configuration not stated)	i	i	15µM	i	i	i
CC(=O)c1c(C)[nH]c(C(=O)OCC(=O)N2CCc3ccccc3C2)c1C	nt	i	?	i	i	i
O=C(CCc1ccccc1)NNC(=O)Cc1ccccc1	nt	i	i	i	i	i
CC1CCCCN1C(=O)c1cc(-c2ccc3c(c2)OCO3)on1 (configuration not stated)	nt	11.6µM	?	0.631µM	3.79µM	0.891µM
CC(=O)Nc1ccc(Nc2nc3ccc(Cl)cc3n3cnnc23)cc1	i	nt	nt	nt	i	nt
O=C(CSc1nnc2ccc3ccccc3n12)Nc1ccccc1Cl	nt	nt	nt	nt	16.9µM	nt
O=[N+]([O-])c1cccc(-c2ccc(SCc3ccccn3)nn2)c1	?	?	?	?	27µM	4µM
CCCSc1nnc(NC(=O)Nc2ccc(C)cc2)s1	nt	i	i	i	i	i
